Measured values taken from PubChem BioAssay (NCI).
About 79,000 compounds went through this panel and 15% of them were active in at least one assay; those are over-represented in the sample as a whole. A number with no mark means an inactive call. Active and inactive are the calls of the source. Rule as the data show it: active = growth inhibition above about 70%; inactive = the rest.

Assay: NCI Yeast Anticancer Drug Screen. Data for the rad50 strain (AID 155);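 also: 0% = growth of vehicle-only cultures of the same strain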
Settings: S. cerevisiae rad50 strain growth inhibition; at 50.0 µM; hits give high values
Method in brief: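 A DNA repair-deficient yeast mutant serves as the test organism; compound-induced growth inhibition is calculated against vehicle-treated cells.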

Structure (SMILES) | growth inhibition
C=CCN(C)C(=O)CCCCCCCC1C(CCCCCCCC)C2(Cl)C(Cl)=C(Cl)C1(Cl)C2(Cl)Cl (stereo unspecified) | 30.7%
CC1=CC=NN2C(=O)[C@H](C)C2C1 (stereo partly specified) | 5.8%
COC1(OC)N=C(N)C2(C#N)C(C)=C3NCN(C)N=C3C12C#N (stereo unspecified) | 8.15%
Cn1c(=O)c2[nH]c(SCCc3ccccc3)nc2n(C)c1=O | 0.65%
CCCCCC[C@H](C/C=C\CCCCCCCC(=O)OCCCC)OC(C)=O | -14.7%
CCOc1ccccc1NCN1C(=O)c2ccccc2C1=O | -38.9%
CC(=O)C(C)(C)CCC(C)(C)C(C)=O | 2.95%
ClC(Cl)(Cl)C1CCC2CCCC21 (stereo unspecified) | 4.15%
O=S(=O)(O)c1cc(N=Nc2cc(S(=O)(=O)O)c3ccccc3c2O)ccc1/C=C/c1ccc(N=Nc2cc(S(=O)(=O)O)c3ccccc3c2O)cc1S(=O)(=O)O | 34%
C/C(=N\Nc1ccccc1)c1sc(-c2nc(C)c(/C(C)=N/Nc3ccccc3)s2)nc1C | 24.3%
CC(C)(C)C(=O)Nc1c(Cl)c(C2CC2)nn1-c1ccccc1 | 7.55%
CC1(C)SC(C)(C)C1=O | -13.6%
CC(=O)OCC1OC(n2ccc(=O)[nH]c2=O)CC1N=[N+]=[N-] (stereo unspecified) | -25.1%
O=C(Nc1cccc(Cl)c1)c1cc2cc(N=Nc3ccc(Br)cc3)ccc2oc1=O | 36.4%
CC(CN(C)C)CN1c2ccccc2Sc2ccccc21 (stereo unspecified) | -6.7%
COC1=C(OC)C(=O)C(Sc2ccc3ccccc3c2)=C(Cl)C1=O | 95.2% (active)
